PubChem BioAssay (EPA / NIEHS)
Inconclusive results are not listed. Activity calls are given as the source filed them. Rule for the calls: active = hit-call score of the fitted dose curve at least 0.9, where 1 is the maximum; inconclusive = response in the unintended direction; inactive = score below 0.9.

Each compound was assayed on Sodium/Iodide Symporter (NIS), SLC5A5 (gene 6528) (assay: CPHEA_Stoker_NIS_Inhibition_RAIU: CPHEA's Radioactive Iodide Uptake (RAIU) Assay for Sodium/Iodide Symporter (NIS) Inhibition, Stoker and Laws Labs (AID 2283841)).
Method in brief: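 Iodide uptake read as CPM of intracellular 125I (final 329 pM) after 2 h room-temperature exposure in HEPES-buffered HBSS, pH 7.4. Human NIS-expressing HEK293T cells; six concentrations 0.001–100 uM, 0.5% DMSO, normalised to DMSO wells.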

outcome, inactive:
CCCCCCCCCCCC
O=C(O)C(=O)O
OCC(F)(F)C(F)(F)C(F)(F)C(F)(F)C(F)(F)C(F)(F)C(F)(F)C(F)(F)C(F)(F)C(F)(F)C(F)(F)F
Cc1cc(Cc2cc(C)cc(C(C)(C)C)c2O)c(O)c(C(C)(C)C)c1
O=C(O)C(F)(F)OC(F)(F)C(F)(F)OC(F)(F)C(F)(F)OC(F)(F)C(F)(F)C(F)(F)C(F)(F)F
CC(C)c1c(C(=O)Nc2ccccc2)c(-c2ccccc2)c(-c2ccc(F)cc2)n1CC[C@@H](O)C[C@@H](O)CC(=O)O
CCCCC(CC)C(=O)O (stereo unspecified)
NC(=NCCCCCCN=C(N)/N=C(\N)Nc1ccc(Cl)cc1)/N=C(\N)Nc1ccc(Cl)cc1
O=C(O)CCC(F)(F)C(F)(F)C(F)(F)C(F)(F)C(F)(F)F
CN(CCO)S(=O)(=O)C(F)(F)C(F)(F)C(F)(F)C(F)(F)C(F)(F)C(F)(F)C(F)(F)C(F)(F)F
CCCCCCc1ccc(N)cc1
Cc1[nH]nc2c1N=C(c1ccccc1Cl)c1cc([N+](=O)[O-])ccc1N2
Cc1cc(C(C)(C)C)c(O)c(C(C)(C)C)c1

AC50, active:
O=C1OC2(c3ccccc31)c1cc(I)c(O)c(I)c1Oc1c2cc(I)c(O)c1I 0.248 µM
O=C(CC(=O)C(F)(F)C(F)(F)C(F)(F)F)c1cccs1 13.5 µM
NCCN 4.18 µM
